Laboratory results published in PubChem BioAssay (EPA / NIEHS).
Values joined by “and” are separate entries in the source; they are usually repeats but may differ in a detail not shown here. Identical values can stand only once. Some structures have more than one record in an assay (separate samples or runs), and their calls can disagree. Active and inactive are the calls of the source. How the source made its calls: active means hit-call score of the fitted dose curve at least 0.9, where 1 is the maximum; inactive means score below 0.9.

Test: BSK_SAg_Proliferation: Cell Proliferation Assessment in the BioMAP Diversity Plus: SAg Assay (AID 2283095)
Conditions: primary human HUVEC with PBMC
Method: BSK_SAg is a cell-based, multiplexed-readout assay that uses umbilical vein endothelium and peripheral blood mononuclear cells, a human vascular primary cell co-culture, with measurements taken at 24 hours after chemical dosing in a 96-well plate.BSK_SAg_Proliferation is an assay component in the BSK_SAg assay. It measures protein content, a form of viability reporter, as detected with absorbance signals by Sulforhodamine staining technology. Data from the assay component BSK_SAg_Proliferation was analyzed into 1 assay endpoint. This assay endpoint, BSK_SAg_Proliferation, was analyzed with bidirectional fitting relative to DMSO as the negative control and baseline of activity. Using a type of viability reporter, measures of total protein for gain or loss-of-signal activity can be used to understand the viability at the cellular-level. Furthermore, this assay endpoint can be referred to as a secondary readout, because this assay has produced multiple assay endpoints where this one serves a viability function. To generalize the intended target to other relatable targets, this assay endpoint is annotated to the cell cycle intended target family, where the subfamily is proliferation.
The levels of cell surface (or secreted, indicated by the prefix "s") biomarker endpoints were measured by ELISA. Overt cytotoxicity to cells in confluent adherent cultures (all systems other than the BT system) was assessed by measuring total protein levels using sulforhodamine B (SRB) staining in parallel cultures at the time of biomarker measurements, indicated as SRB endpoints. For proliferation assays for adherent cell types, individual cell types are cultured at sub-confluence and relative cell numbers quantified by SRB staining at time points optimized for each system (48 h: 3C and CASM3C systems; 72 h: BT and HDF3CGF systems; 96 h: SAg system). SRB was performed by staining cells with 0.1% SRB after fixation with 10% TCA and reading wells at 560 nm.Viability and proliferation of PBMC (T cells) was quantified by Alamar Blue reduction for the SAg and BT systems. For PBMC viability (referred to as PBMC Cytotoxicity within the assay endpoint names), cells were plated (75,000/well in a 96-well plate) and then chemical samples added for 1 h before addition of activators, SEB and TSST-1 (20 ng/mL final concentration each). Cells were incubated for 90 h. Then, Alamar Blue (20 uL/well) (Invitrogen, Cat DAL1100) was added for 6 h, and the plates were read with a fluorescence microplate reader at 546/580 nm (excitation/emission). For PBMC proliferation, cells were plated and activated as above but incubated for only 16 h prior to addition of Alamar Blue. Plates were read after 6 h.

Q: For Brc1nc2ccccc2s1, which outcome is on record?
A: inactive

Q: For CCN(CCO)S(=O)(=O)C(F)(F)C(F)(F)C(F)(F)C(F)(F)C(F)(F)C(F)(F)C(F)(F)C(F)(F)F, which AC50 is on record?
A: 23.6 µM (active) and 18.6 µM (active)

Q: With C=CC(=O)OCC(F)(F)C(F)(F)C(F)(F)COC(=O)C=C as the molecule, how does the AC50 read?
A: 6.99 µM (active) and 5.35 µM (active)

Q: With CCOC(C=C(C)CCC=C(C)C)OCC as the molecule, how does the AC50 read?
A: 34.4 µM (active)

Q: For NCC(F)(F)C(F)(F)C(F)(F)C(F)(F)C(F)(F)C(F)(F)F, which outcome is on record?
A: inactive

Q: With CN(C(=O)C(F)(F)C(F)(F)C(F)(F)F)[Si](C)(C)C as the molecule, how does the outcome read?
A: inactive

Q: For OCC(F)(F)C(F)(F)C(F)(F)C(F)(F)C(F)(F)C(F)(F)C(F)(F)C(F)(F)CO, which outcome is on record?
A: inactive

Q: And the AC50?
A: 45.5 µM (active)

Q: Which outcome does the source give for O=C(c1ccccc1)c1ccc(O)cc1O here?
A: inactive

Q: For O=C(O)C(F)(F)C(F)(F)C(F)(F)OC(F)(C(F)(F)F)C(F)(F)F, which outcome is on record?
A: inactive

Q: With OCC(F)(F)C(F)(F)C(F)(F)CO as the molecule, how does the outcome read?
A: inactive

Q: For NC(O)(C(F)(F)F)C(F)(F)F, which outcome is on record?
A: inactive

Q: Which outcome does the source give for O=C(O)C(F)(F)C(F)(F)C(F)(F)C(=O)O here?
A: inactive

Q: With O=C1C=CC(=O)N1c1ccc(Cc2ccc(N3C(=O)C=CC3=O)cc2)cc1 as the molecule, how does the AC50 read?
A: 3.92 µM (active)

Q: Which outcome does the source give for CCN(CC)c1ccc(C=O)cc1 here?
A: inactive

Q: Which outcome does the source give for NC(=O)C(F)(F)C(F)(F)C(F)(F)F here?
A: inactive

Q: For NS(=O)(=O)C(F)(F)C(F)(F)C(F)(F)C(F)(F)C(F)(F)C(F)(F)F, which outcome is on record?
A: inactive

Q: For O=S(=O)(OCC(F)(F)F)C(F)(F)C(F)(F)C(F)(F)C(F)(F)F, which outcome is on record?
A: inactive

Q: With O=C(O)C(F)(F)C(F)(F)C(F)(F)OC(F)(F)F as the molecule, how does the outcome read?
A: inactive

Q: With Cc1cc(O)c(C(C)(C)C)cc1C(C)(C)C as the molecule, how does the AC50 read?
A: 3.82 µM (active)

Q: Which outcome does the source give for OCC(O)CC(F)(F)C(F)(F)C(F)(F)C(F)(F)F (stereo not given) here?
A: inactive

Q: With CC(C)CCCC(C)CCO (stereo not given) as the molecule, how does the AC50 read?
A: 20 µM (active)

Q: Which outcome does the source give for O=S(=O)(O)CCC(F)(F)C(F)(F)C(F)(F)C(F)(F)F here?
A: inactive

Q: With CC(C)(C)c1cc(CCC(=O)NCCCCCCNC(=O)CCc2cc(C(C)(C)C)c(O)c(C(C)(C)C)c2)cc(C(C)(C)C)c1O as the molecule, how does the outcome read?
A: inactive

Q: For OCCCC(F)(F)C(F)(F)C(F)(F)C(F)(F)C(F)(F)C(F)(F)C(F)(F)C(F)(F)F, which AC50 is on record?
A: 10.2 µM (active) and 14.6 µM (active)

Q: With NC(=O)C(F)(F)C(F)(F)C(F)(F)C(F)F as the molecule, how does the outcome read?
A: inactive

Q: With O=C(F)C1(F)C(F)(F)C(F)(F)C(F)(F)C(F)(F)C1(F)F as the molecule, how does the outcome read?
A: inactive

Q: With O=C(O)C(F)(F)C(F)(F)C(F)(F)C(F)(F)C(F)(F)C(F)(F)C(F)F as the molecule, how does the outcome read?
A: inactive

Q: Which outcome does the source give for CCOC(=O)CC(=O)C(F)(F)C(F)(F)F here?
A: inactive

Q: Which outcome does the source give for OCC(F)(F)C(F)(F)C(F)(F)C(F)(F)C(F)(F)C(F)(F)CO here?
A: inactive

Q: With O=S(=O)(Cl)C(F)(F)C(F)(F)C(F)(F)C(F)(F)C(F)(F)C(F)(F)C(F)(F)C(F)(F)F as the molecule, how does the outcome read?
A: inactive

Q: With C=CC(=O)OCC(F)(F)C(F)(F)C(F)(F)C(F)(F)C(F)(F)C(F)(F)C(F)(F)C(F)F as the molecule, how does the AC50 read?
A: 36.8 µM (active) and 27.1 µM (active)

Q: Which AC50 does the source give for Cc1ccc(S(=O)(=O)C(I)I)cc1 here?
A: 0.866 µM (active)

Q: With O=C=Nc1cccc2c(N=C=O)cccc12 as the molecule, how does the outcome read?
A: inactive

Q: For O=C(O)CCC(F)(F)C(F)(F)C(F)(F)F, which outcome is on record?
A: inactive

Q: With CNS(=O)(=O)C(F)(F)C(F)(F)C(F)(F)C(F)(F)C(F)(F)C(F)(F)C(F)(F)C(F)(F)F as the molecule, how does the outcome read?
A: inactive

Q: Which outcome does the source give for O=C(O)CCC(F)(F)C(F)(F)C(F)(F)C(F)(F)C(F)(F)C(F)(F)C(F)(F)F here?
A: inactive

Q: With O=C(O)C(F)(F)OC(F)(F)C(F)(F)OC(F)(F)C(F)(F)OC(F)(F)F as the molecule, how does the outcome read?
A: inactive

Q: With CCN(CC)c1ccc(N=Nc2ccccc2)cc1 as the molecule, how does the AC50 read?
A: 12.7 µM (active)

Q: For NC(=O)C(F)(F)C(F)(F)C(F)(F)C(F)(F)C(F)(F)C(F)(F)C(F)(F)F, which outcome is on record?
A: inactive
